Bioassay records from PubChem.
The list is not random: actives were taken first. Their share in the collection is about 7.9%.
HCMV inh = inhibitors of human cytomegalovirus; HFF cells, HCMV-luciferase reporter, 72 h; active compounds read low; activity change, negative = inhibition, % at 57.5 µM; hit rate 4.5% among 410,000; in the data active = activity change below about -60%; inconclusive = no clear call, values can overlap the other calls; inactive = above about -39%
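Compounds were evaluated in HFFs infected with an HCMV luciferase reporter virus (MOI 1 PFU/cell). Luciferase in lysates collected 72 h post infection served as the replication measure.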
MARV entry inh = Marburg virus entry inhibition; hit rate 1.8% among 300,000; Potency, µM (highest dose often 37.8 µM), inactives show at the top dose activity change, negative = inhibition, actives largely listed as inhibitors; Marburg virus pseudotyped entry inhibition, cell reporter; AID 540276; calls by dose curve; tested in HEK293 cells; also: potency is read from the fitted curve at half-maximal effect
HCV inh = inhibitors of hepatitis C virus infection; hit rate 3.4% among 340,000; Potency, µM (titrated, usually from 41.8 µM), for inactives: at the top dose activity change, negative = inhibition, hits mostly inhibitors; AID 651820; Huh7.5.1 HCVcc-Cre infection, luciferase reporter, 44 h; active = well fitted inhibition curve with a large enough effect; inconclusive = small, poorly fitted or top-dose-only effect, or another doubt; inactive = no such curve, though single readings can be large or run the other way; also: potency is read from the fitted curve at half-maximal effect
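Cells (1,000/well) were plated 4 h before compound, then infected with HCVcc-Cre virus (~0.5 moi). After 44 h further culture, infection was read as luciferase luminescence following a 15 min substrate incubation at room temperature.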
Lassa entry inh = Lassa virus entry inhibition; Lassa virus pseudotype entry inhibition, cell reporter; Potency, µM (doses to about 37.9 µM), without a hit: top-dose activity change, negative = inhibition, most hits filed as inhibitors; AID 540256; hit rate 1.2% among 300,000; calls by dose curve; tested in HEK293 cells; also: potency is read from the fitted curve at half-maximal effect; nearly all actives have a fitted effect of over 50% in size
FMDV inh = foot and mouth disease virus antiviral activity; AID 1159524; FMDV antiviral cell-based qHTS; hit rate 1.2% among 410,000; Potency, µM (top dose mostly 57.9 µM), for inactives: top-dose activity change, negative = inhibition, most hits filed as inhibitors; calls by dose curve; tested in HEK293T cells; also: read-out not given here; potency is read from the fitted curve at half-maximal effect; nearly all actives have a fitted effect of over 45% in size
* hit, by the source's call; u = inconclusive; x = no result given; [ ] = dose if it differs, or a comment. % is scaled to controls: 0 for no effect and ±100 for the full control effect.

SMILES | HCMV inh | MARV entry inh | HCV inh | Lassa entry inh | FMDV inh
Cc1ccc(-c2cc(-c3ccc(C)cc3)[n+](-c3ccc(C(=O)O)cc3)c(-c3ccc(C)cc3)c2)cc1 | 7.5 | x | 41.0% | x | -6.6%
COCCn1c(=NC(=O)c2ccc(S(=O)(=O)N3CCc4ccccc4C3)cc2)sc2cc(OC)ccc21 | -29.3 | -7.1% | 12.6µM* | -0.2% | -5.9%
CCCN1C(C(=O)c2ccccc2)=C(OC(=O)COc2ccc(C)cc2)c2ccccc2S1(=O)=O | -91.5* | u | x | u | 0.2%
Cc1cccc(CN2CCN(CC(=O)Nc3c(C)cccc3C)S2(=O)=O)c1 | 0.0 | x | x | 4.7%[46.1 µM] | -13.8%
COc1cccc(CNC(=O)Cn2ccc3cc(S(=O)(=O)N4CCCCCC4)ccc32)c1 | -31.6 | x | 12.6µM* | x | -14.8%
CC(C)c1cc(C(=O)Nc2cc(Br)ccc2O)no1 | 8.8 | 14.7% | -23.3% | -4.2% | x
COc1cc(-n2c(N)c(C(=O)NCc3ccco3)c3nc4ccccc4nc32)cc(OC)c1OC | -39.2 | u | -21.6% | -17.6% | -12.8%
O=C(NC(=S)N1CCOCC1)c1cc2ccccc2o1 | -4.7 | u | 20.9% | 8.9%[46.1 µM] | 66.8%
COc1ccc(-c2nc(-c3ccccn3)no2)cc1 | -94.4* | 0.291µM* | -21.9% | u | 7.94µM*
CCOc1cc(C(c2c(C)[nH]n(-c3ccccc3)c2=O)c2c(C)[nH]n(-c3ccccc3)c2=O)ccc1O | -105.1* | x | x | -1.9%[46.1 µM] | u
Cc1cc(C)c2sc(NNC(=O)c3ccc(S(=O)(=O)N4CCc5ccccc5C4)cc3)nc2c1 | -105.8* | u | 2.82µM* | 11.6µM* | u
O=C(Nc1cccc(S(=O)(=O)N2CCCCC2)c1)C1CC(=O)N(Cc2ccccc2)C1 (stereo not drawn) | -23.6 | x | -25.3% | x | 7.4%
Cc1ccc(N2C(=O)c3ccc(C(=O)N4CCN(c5ccc(C)c(C)c5)CC4)cc3C2=O)cc1 | -70.4* | 8.3% | 19.2% | u | -16.4%
COc1cc(=O)n2c(c1C(=O)NC(C)c1ccco1)CCN(Cc1ccnc3ccccc13)CC2 (stereo not drawn) | x | x | x | x | 4.1%
CC(=O)c1ccc(N2CCN(c3ccc(S(=O)(=O)NCCCN(C)C)cc3[N+](=O)[O-])CC2)cc1 | 0.0 | x | 11.2µM* | x | -20.1%
Nc1cc(=O)[nH]c(SCC(=O)N2CCC(Cc3ccccc3)CC2)n1 | -0.2 | x | 14.1µM* | x | -20.6%
Nc1ccccc1-[n+]1c(-c2ccccc2)cc(-c2ccccc2)cc1-c1ccccc1 | u | 8.91µM* | -6.1% | u | u
O=C(NCc1ccc(Cl)cc1)c1ccc(CNS(=O)(=O)c2ccc(F)cc2)cc1 | 67.6 | x | x | 14.8%[46.1 µM] | -13.9%
COc1ccc(N2CCN(C(=O)CSc3nnc4n3C(C)(C)Cc3ccccc3-4)CC2)cc1 | -63.6* | -18.7% | u | -23.7% | 20µM*
O=S(=O)(c1ccccc1)N(CC1CO1)c1cccc2ccccc12 (stereo not drawn) | u | u | -21.7% | u | -6.1%
COc1ccc(NC(=O)N2c3ccc(OC)cc3[C@@H](NC(C)=O)[C@H](C)[C@H]2c2ccccc2)cc1 | 17.8 | x | x | x | x
N#CC(c1ccccc1)c1ccc2c(C(F)(F)F)cc(C(F)(F)F)nc2n1 (stereo not drawn) | -104.5* | 7.08µM* | -19.4% | 11.2µM* | u
CCCN1CCN(CC2=C(C(=O)OCC)C(c3cccc(OC)c3OC)NC(=O)N2)CC1 (stereo not drawn) | -2.8 | 2.7%[46.1 µM] | x | 15.8%[46.1 µM] | -10.0%
CCCN1C(C(=O)c2ccccc2)=C(OC(=O)COc2ccccc2)c2ccccc2S1(=O)=O | -88.5* | u | x | -18.2%[46.1 µM] | -3.5%
O=c1[nH]c(=S)[nH]c2c1C(c1ccc(Cl)cc1)OC(CCc1ccccc1)C2 (stereo not drawn) | -1.4 | x | x | x | u
SMILES | HCMV inh | MARV entry inh | HCV inh | Lassa entry inh | FMDV inh
Cc1ccc(O)c(C(=O)c2coc(=N)c(C(=O)NC(C)C)c2)c1 | 17.4 | -11.0% | -11.0% | -0.1% | -20.2%
O=C(c1ccco1)N1CCN(c2ncnc3scc(-c4cccs4)c23)CC1 | u | -7.7% | u | u | 22.4µM*
CCOC(=O)c1ccc(N2C(=O)C3CCOc4ccccc4C32)cc1 (stereo not drawn) | -78.7* | x | -23.6% | x | -15.9%
CCC(=O)Nc1nn(C)c2nc3c(C)cccc3cc12 | -3.0 | -16.4% | 10µM* | -2.3% | 11.6%
COc1ccc(CNc2nc3ccccc3n2CCN2CCOCC2)cc1 | 27.8 | -12.6% | 8.4% | 14.0% | -8.1%
COc1cccc(OC)c1C(=O)N1CCNCC1 | 18.9 | u | -3.2% | 7.8% | 1.2%
Cc1nn(CC(=O)NCC(C)c2ccccc2)c(=O)c2cc3ccccc3n12 (stereo not drawn) | -8.5 | 17.2%[46.1 µM] | x | x | 6.2%
COc1cc(N2C(=O)C=CC2=O)c(OC)cc1Cl | -97.7* | u | u | u | 35.5µM*
O=C(CN1C(=O)/C(=C/c2ccccc2Cl)SC1=S)NC1C=CS(=O)(=O)C1 (stereo not drawn) | -64.4* | u | -0.3% | -16.1%[46.1 µM] | -11.9%
CC(=O)c1c(C)[nH]c(C(=O)Nc2nc(C)cs2)c1C | -37.9 | 1.78µM* | -24.2% | 2.24µM* | -86.7%
Cc1c(C)n(C(=O)CN2CCN(c3ccccn3)CC2)c2ccccc12 | 34.0 | u | u | 8.6% | 31.6µM*
COc1cccc(Nc2sc(C(=O)c3ccc4c(c3)OCO4)c(N)c2S(=O)(=O)c2ccccc2)c1 | -18.1 | x | x | -29.9%[46.1 µM] | 1.6%
Cc1ccc2c(COC(=O)C3=COCCO3)cc(=O)oc2c1 | 59.9 | u | 0.7% | u | 6.7%
Cc1ccc(OCCn2c(=O)n(C)c3ccccc32)cc1 | 100.8 | u | 11.2µM* | 5.7% | 47.2%
Cc1ccc(-c2nnc3ccccc3c2C(=O)Nc2cccc(C(F)(F)F)c2)cc1 | 0.0 | x | x | 8.8%[46.1 µM] | 46.7%
O=C(c1ccncc1)N1CCC2(CCCN(Cc3nccs3)C2)CC1 | x | x | x | x | -4.3%
O=C(NCc1ccccc1)c1cnc(N2CCCCC2)c2ccccc12 | 47.3 | x | x | -12.8%[46.1 µM] | 18.6%
Cc1sc(N/N=C/c2ccco2)nc1-c1ccccc1 | -28.8 | u | u | 20.6µM* | 17.6%
Cc1ccc(NS(=O)(=O)c2ccc(NC(=O)c3ccc(Br)o3)cc2)c(C)c1 | -30.9 | u | 12.6µM* | u | u
COc1ccc(N(C(=O)c2cccnc2)S(=O)(=O)c2ccc(Cl)cc2)cc1 | 30.5 | x | u | x | 4.7%
Cc1ccc(C2CC(=O)C=C(NCC(C)C)C2)cc1 (stereo not drawn) | -81.3* | -10.2% | -7.2% | -6.5% | -15.8%
COc1cc(OC)cc(C(=O)N/N=C/c2ccc(OC)c(COc3ccc(F)cc3)c2)c1 | -33.1 | u | u | u | -8.9%
CCCN1C(C(=O)c2ccccc2)=C(OC(=O)C(C)(C)C)c2ccccc2S1(=O)=O | -89.5* | -27.3%[46.1 µM] | x | u | -14.9%
CC(COc1ccc(/C=C/c2ccccc2)cc1)[N+](C)(C)C (stereo not drawn) | -96.5* | u | -21.6% | u | -6.3%
C(=NNc1ccc2ccccc2n1)c1ccccn1 | -100.9* | x | x | x | 7.94µM*
COc1ccc(-c2cnc(C(O)c3ccc(C(C)(C)C)cc3)[nH]2)cc1 (stereo not drawn) | -11.2 | x | x | x | -3.7%
COc1ccc(/C=N/NC(=O)c2cccnc2)cc1CN1CCCc2ccccc21 | -12.8 | -9.9%[46.1 µM] | -17.1% | -2.9% | u
COc1nc(C)ccc1-c1noc(-c2ccccn2)n1 | 71.1 | u | 5.8% | 8.2µM* | -39.6%
